In assay [1] the target is Platelet-derived growth factor receptor alpha (Homo sapiens) (UniProt P16234). The conditions noted are these: at 1 µM.
For assay [2] the target is unchanged. The conditions noted are these: at 10 µM.
Assay [3] has as its target Platelet-derived growth factor receptor beta (Homo sapiens) (UniProt P09619). The conditions noted are these: at 1 µM.
Assay [4] has the same target. Particulars: at 10 µM.
Assay [5] deals with T1, 3-phosphoinositide-dependent protein kinase 1 (Homo sapiens) (UniProt O15530).
T1 sequence (whole entry): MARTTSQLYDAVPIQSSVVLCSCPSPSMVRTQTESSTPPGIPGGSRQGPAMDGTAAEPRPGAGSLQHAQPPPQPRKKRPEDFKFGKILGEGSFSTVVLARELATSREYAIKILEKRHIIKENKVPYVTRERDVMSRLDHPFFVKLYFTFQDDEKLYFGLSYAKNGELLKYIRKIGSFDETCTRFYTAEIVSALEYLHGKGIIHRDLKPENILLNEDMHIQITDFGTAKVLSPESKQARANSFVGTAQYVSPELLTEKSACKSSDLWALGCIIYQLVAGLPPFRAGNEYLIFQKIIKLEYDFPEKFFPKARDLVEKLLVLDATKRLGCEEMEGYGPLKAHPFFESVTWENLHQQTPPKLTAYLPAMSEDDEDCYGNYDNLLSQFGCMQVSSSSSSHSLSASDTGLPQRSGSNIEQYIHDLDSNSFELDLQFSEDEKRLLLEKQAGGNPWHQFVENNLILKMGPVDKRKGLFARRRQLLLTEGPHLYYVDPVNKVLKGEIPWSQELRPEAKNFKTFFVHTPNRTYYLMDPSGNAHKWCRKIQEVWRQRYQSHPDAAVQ
The conditions noted are these: at 1 µM.

In assay [6] the target is T1, 3-phosphoinositide-dependent protein kinase 1 (Homo sapiens). The conditions noted are these: at 10 µM.
In assay [7] the target is cAMP-dependent protein kinase catalytic subunit alpha (Homo sapiens) (UniProt P17612). Particulars: at 1 µM.
Assay [8] has the same target. The conditions noted are these: at 10 µM.
The target in assay [9] is RAC-gamma serine/threonine-protein kinase (Homo sapiens) (UniProt Q9Y243). Particulars: at 1 µM.
For assay [10] the target is unchanged. Particulars: at 10 µM.

Chain of RAC-gamma serine/threonine-protein kinase (Homo sapiens) (Q9Y243 whole entry): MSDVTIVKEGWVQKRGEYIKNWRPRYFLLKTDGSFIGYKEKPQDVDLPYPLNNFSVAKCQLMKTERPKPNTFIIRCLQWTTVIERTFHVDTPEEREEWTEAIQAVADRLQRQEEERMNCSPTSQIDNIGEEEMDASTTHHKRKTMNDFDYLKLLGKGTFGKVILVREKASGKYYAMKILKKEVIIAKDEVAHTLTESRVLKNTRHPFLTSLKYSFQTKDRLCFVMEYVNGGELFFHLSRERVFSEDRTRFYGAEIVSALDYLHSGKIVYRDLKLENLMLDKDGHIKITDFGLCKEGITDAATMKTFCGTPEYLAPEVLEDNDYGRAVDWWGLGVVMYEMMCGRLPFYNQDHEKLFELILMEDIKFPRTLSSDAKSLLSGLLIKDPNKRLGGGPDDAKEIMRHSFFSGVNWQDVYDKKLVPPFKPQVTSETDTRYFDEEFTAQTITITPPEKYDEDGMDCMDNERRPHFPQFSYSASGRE
Chain of Platelet-derived growth factor receptor alpha (Homo sapiens) (P16234 whole entry): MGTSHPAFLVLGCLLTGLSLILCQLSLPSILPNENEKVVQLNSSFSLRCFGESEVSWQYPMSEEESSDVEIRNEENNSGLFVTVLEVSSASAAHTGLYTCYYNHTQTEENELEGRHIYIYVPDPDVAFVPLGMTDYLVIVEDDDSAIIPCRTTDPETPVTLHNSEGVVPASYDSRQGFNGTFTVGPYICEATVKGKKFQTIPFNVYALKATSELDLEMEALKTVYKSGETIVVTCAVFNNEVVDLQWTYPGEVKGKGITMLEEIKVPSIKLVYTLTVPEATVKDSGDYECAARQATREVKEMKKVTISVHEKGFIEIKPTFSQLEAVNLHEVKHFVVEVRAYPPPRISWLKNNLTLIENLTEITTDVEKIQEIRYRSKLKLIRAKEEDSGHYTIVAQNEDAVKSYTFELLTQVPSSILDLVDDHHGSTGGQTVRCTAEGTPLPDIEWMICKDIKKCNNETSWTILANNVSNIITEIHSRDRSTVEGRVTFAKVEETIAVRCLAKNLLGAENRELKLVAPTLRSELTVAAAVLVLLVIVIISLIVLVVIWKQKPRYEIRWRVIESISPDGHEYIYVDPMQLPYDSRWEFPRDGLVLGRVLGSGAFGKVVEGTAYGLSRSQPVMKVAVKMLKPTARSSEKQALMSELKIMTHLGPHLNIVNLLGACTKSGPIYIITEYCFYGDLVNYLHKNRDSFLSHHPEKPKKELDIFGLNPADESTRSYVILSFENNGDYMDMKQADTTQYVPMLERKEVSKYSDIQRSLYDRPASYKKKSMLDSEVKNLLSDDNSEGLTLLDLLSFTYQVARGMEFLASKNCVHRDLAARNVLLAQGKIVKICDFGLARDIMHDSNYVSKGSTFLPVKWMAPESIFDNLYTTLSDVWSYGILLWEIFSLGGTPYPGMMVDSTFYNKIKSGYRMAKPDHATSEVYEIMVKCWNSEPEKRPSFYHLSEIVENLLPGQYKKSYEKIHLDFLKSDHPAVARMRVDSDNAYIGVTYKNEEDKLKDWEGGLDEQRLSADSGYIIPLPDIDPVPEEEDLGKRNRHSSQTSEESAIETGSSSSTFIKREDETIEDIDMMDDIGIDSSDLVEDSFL
Chain of Platelet-derived growth factor receptor beta (Homo sapiens) (P09619 whole entry): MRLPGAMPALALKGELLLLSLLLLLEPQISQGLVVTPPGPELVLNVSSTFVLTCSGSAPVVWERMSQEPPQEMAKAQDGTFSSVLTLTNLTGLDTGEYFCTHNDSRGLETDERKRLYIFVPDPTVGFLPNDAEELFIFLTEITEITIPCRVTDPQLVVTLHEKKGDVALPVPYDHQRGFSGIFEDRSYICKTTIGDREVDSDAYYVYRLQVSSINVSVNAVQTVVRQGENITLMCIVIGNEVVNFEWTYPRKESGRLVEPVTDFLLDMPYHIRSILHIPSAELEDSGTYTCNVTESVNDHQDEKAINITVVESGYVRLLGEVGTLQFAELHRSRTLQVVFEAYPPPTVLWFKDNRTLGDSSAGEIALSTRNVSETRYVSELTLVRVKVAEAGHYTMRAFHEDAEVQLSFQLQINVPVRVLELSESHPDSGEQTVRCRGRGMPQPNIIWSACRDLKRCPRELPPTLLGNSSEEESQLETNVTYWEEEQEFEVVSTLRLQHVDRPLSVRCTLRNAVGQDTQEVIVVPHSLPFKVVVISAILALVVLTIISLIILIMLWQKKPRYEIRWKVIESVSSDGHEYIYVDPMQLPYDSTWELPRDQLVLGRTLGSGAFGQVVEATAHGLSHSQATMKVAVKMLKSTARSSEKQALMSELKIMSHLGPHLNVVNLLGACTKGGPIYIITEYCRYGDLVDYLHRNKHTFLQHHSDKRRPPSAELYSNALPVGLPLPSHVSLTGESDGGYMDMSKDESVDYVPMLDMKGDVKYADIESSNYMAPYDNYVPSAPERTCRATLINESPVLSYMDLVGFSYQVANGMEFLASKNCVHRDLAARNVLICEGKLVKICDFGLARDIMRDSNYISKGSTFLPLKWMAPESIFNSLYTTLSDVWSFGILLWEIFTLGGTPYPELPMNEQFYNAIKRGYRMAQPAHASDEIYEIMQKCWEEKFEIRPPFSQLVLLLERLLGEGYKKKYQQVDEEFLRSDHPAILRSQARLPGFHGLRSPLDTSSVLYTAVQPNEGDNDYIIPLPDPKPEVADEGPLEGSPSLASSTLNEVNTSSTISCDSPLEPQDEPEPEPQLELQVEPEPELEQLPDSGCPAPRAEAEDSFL

Consider `CO[C@H]1C[C@@H]2CC[C@@H](C)[C@@](O)(O2)C(=O)C(=O)N2CCCC[C@H]2C(=O)O[C@H]([C@H](C)C[C@@H]2CC[C@@H](O)[C@H](OC)C2)CC(=O)[C@H](C)/C=C(\C)[C@@H](O)[C@@H](OC)C(=O)[C@H](C)C[C@H](C)/C=C/C=C/C=C/1C`, for which the residual activity was 111% in assay [1]; 102% in [2]; 116% in assay [3]; 114% in assay [4]; 117% in assay [5]; 126% in assay [6]. Moreover, the residual activity in assay [7] was 112%; in assay [8] it was 141%; in assay [9] it was 103%; in assay [10], 98%.
For `COc1ccc(OC)c2c(=S)c3ccccc3[nH]c12`, the residual activity turned out to be 109% in assay [1]; 108% in assay [2]; 99% in [3]; 102% in assay [4]; 96% in assay [5]; 96% in assay [6]. In addition, the residual activity in assay [7] worked out at 87%; in [8], 94%; in assay [9] it was 89%; in assay [10] it was 84%.
Turning to `O=C(Nc1cccc(Nc2nccc(Nc3cccc(C(F)(F)F)c3)n2)c1)C1CC1`, the residual activity in assay [1] was 107%; in [2], 88%; in [3] it was 99%; in [4], 70%; in [5] it was 100%; in assay [6], 93%. The residual activity was determined as 75% in [7], 106% in assay [8], 89% in assay [9] and 67% in assay [10].
Regarding `COc1cc2ncnc(Nc3ccc(NC(=O)c4ccccc4)cc3)c2cc1OC`, the residual activity worked out at 81% in assay [2]; 102% in assay [4]; 106% in assay [6]; 71% in assay [7]; 85% in assay [8]; 102% in assay [10].
Regarding `COc1cc2ncnc(Nc3ccc(Oc4ccccc4)cc3)c2cc1OC`, the residual activity in assay [1] was 79%; in [2] it was 42%; in assay [3] it was 102%; in assay [4], 83%; in [5] it was 109%; in [6], 120%. For the same compound, the residual activity in [7] came out at 92%; in assay [8], 134%; in assay [9], 92%; in assay [10], 106%.
Take `c1ccc2c(-c3ccncc3)c[nH]c2c1`: the residual activity in assay [5] worked out at 111%; in assay [6], 110%; in [7] it was 93%; in assay [8] it was 50%; in assay [9], 89%; in assay [10], 76%.
Regarding `Cc1cc(Nc2nc(-c3ccccc3)nc3ccccc23)n[nH]1`, the residual activity in assay [2] stood at 26%; in assay [3], 79%; in [4] it was 28%; in [5], 94%; in assay [6] it was 39%; in assay [8], 70%. For the same compound, in [10], the residual activity was 46%.
As for `N#CC(C#N)=C(N)/C(C#N)=C/c1ccc(O)cc1`, the residual activity in [1] amounted to 119%; in assay [3], 99%; in [7], 82%; in assay [8] it was 63%.
For the compound `CO[C@@H]1[C@H](N(C)C(=O)c2ccccc2)C[C@H]2O[C@]1(C)n1c3ccccc3c3c4c(c5c6ccccc6n2c5c31)C(=O)NC4`, the residual activity is 54% in assay [1]; 32% in assay [2]; 46% in assay [3]; 25% in assay [4]; 2% in assay [5]; 1% in assay [6]. The figures for the residual activity in assay [8], in [9] and in assay [10] were 10%, 22% and 14%, respectively.
For `COc1ccc(S(=O)(=O)N(CCO)c2ccccc2CN(C)C/C=C/c2ccc(Cl)cc2)cc1`, the residual activity in assay [1] came out at 109%; in assay [2], 95%; in assay [3] it was 109%; in assay [4], 104%; in [5] it was 119%; in assay [6] it was 114%. Moreover, the residual activity in assay [7] came out at 105%; in [9], 104%; in assay [10] it was 56%.
Consider `N#C/C(=C(\N)Sc1ccc(N)cc1)c1ccccc1C(F)(F)F`, for which the residual activity came to 112% in [1]; 113% in assay [2]; 98% in [3]; 102% in [4]; 98% in assay [5]; 87% in [6]. The residual activity turned out to be 79% in [7], 80% in assay [8], 96% in [9] and 86% in assay [10].
Turning to `O=C1NC(=O)c2cc(Nc3ccc(F)cc3)c(Nc3ccc(F)cc3)cc21`, the residual activity turned out to be 115% in assay [1]; 107% in assay [2]; 109% in assay [3]; 95% in assay [4]; 106% in assay [5]; 110% in assay [6]. For the same compound, the residual activity came to 100% in assay [7], 82% in [8], 98% in [9] and 65% in assay [10].
Consider `Oc1ccc(Nc2nc(-c3ccc(Cl)cc3)cs2)cc1`, for which the residual activity in assay [1] is 87%; in assay [2], 83%; in assay [3], 117%; in assay [4], 137%; in assay [5] it was 115%; in assay [6], 102%. The residual activity was 100% in [7], 129% in assay [8], 123% in [9] and 104% in assay [10].
Regarding `O=c1cc(-c2cccc3c2Sc2ccccc2S3)oc(N2CCOCC2)c1`, the residual activity in assay [1] was 106%; in [3], 111%; in assay [4], 92%; in [5] it was 99%; in assay [6] it was 107%; in assay [7], 102%. Further, the values for the residual activity in assay [8], in assay [9] and in [10] were 104%, 106% and 84%, respectively.
`CCOc1cc2ncnc(Nc3cccc(Br)c3)c2cc1OCC`: the residual activity in [2] was 90%; in assay [3], 89%; in assay [4], 91%; in assay [5], 104%; in assay [6], 86%; in assay [7], 73%. Besides, the residual activity in [8] was determined as 86%; in assay [9], 100%; in [10], 100%.
`COc1cc2ncnc(N3CCN(C(=O)Nc4ccc(Oc5ccccc5)cc4)CC3)c2cc1OC`: the residual activity in [1] amounted to 26%; in assay [2], 6%; in assay [5], 106%; in assay [6], 116%; in [7], 102%; in [9], 94%. Besides, the residual activity in [10] worked out at 112%.
`CCN(CC)C(=O)c1ccc(Nc2nc(OCC3CCCCC3)c3nc[nH]c3n2)cc1`: the residual activity in assay [1] came to 65%; in assay [2] it was 18%; in [3], 63%; in [4], 14%; in assay [5] it was 20%; in [6], 3%. Besides, the residual activity worked out at 80% in [7], 52% in assay [8] and 40% in [10].
Take `Cc1cccc(-c2[nH]c(C(C)(C)C)nc2-c2ccc3c(c2)OCO3)n1`: the residual activity in assay [7] amounted to 87%; in assay [8], 91%.
For the compound `O=C1Nc2ccccc2/C1=C1/Nc2ccccc2/C1=N\OCCC(O)CO` (stereo unspecified), the residual activity was found to be 79% in [1]; 28% in assay [2]; 79% in [3]; 24% in assay [4]; 29% in assay [5]; 6% in [6]. Also, the residual activity in assay [8] was 38%; in [9] it was 80%; in assay [10] it was 36%.

(Values after ChEMBL document CHEMBL2218924, “A broad activity screen in support of a chemogenomic map for kinase signalling research and drug discovery” (Biochem J, 2013).)
